# Source: PubChem BioAssay (EPA / NIEHS)
# Results filed as inconclusive are left out. Activity calls are given as the source filed them. How the source made its calls, unless noted: active means hit-call score of the fitted dose curve at least 0.9, where 1 is the maximum; inconclusive means response in the unintended direction; inactive means score below 0.9.
# Tests used:
# [1] = ATG_TCF_b_cat_CIS: Attagene CIS-FACTORIAL HepG2 Assay for human T-Cell-Factor with beta-catenin (TCF/b-cat) (AID 2282965; active means hit-call score of the fitted dose curve at least 0.9, where 1 is the maximum; inactive means score below 0.9); details: HepG2 TCF/beta-catenin cis-reporter transcription, actives raise or lower the signal
# Procedure, shortened: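 Endogenous TCF/LEF activity read as reporter transcript level via RT-PCR and capillary electrophoresis fluorescence in transfected HepG2, 24 h exposure; gain or loss of signal fitted against DMSO controls.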
# [2] = ATG_TGFb_CIS: Attagene CIS-FACTORIAL HepG2 Assay for human Transforming Growth Factor (TGF) (AID 2282967; active means hit-call score of the fitted dose curve at least 0.9, where 1 is the maximum; inactive means score below 0.9); details: HepG2 Attagene CIS TGFb reporter, mRNA transcription; actives raise or lower the signal
# Procedure, shortened: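 Readout: fluorescently labeled reporter cDNA fragments resolved by capillary electrophoresis after RT-PCR. Transfected HepG2 cells dosed for 24 h; endogenous TF activity at TGFB1-linked cis element; gain or loss fitted relative to DMSO.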
# [3] = ATG_VDRE_CIS: Attagene CIS-FACTORIAL HepG2 Assay for human Vitamin D Receptor Element (VDRE) (AID 2282968; active means hit-call score of the fitted dose curve at least 0.9, where 1 is the maximum; inactive means score below 0.9); details: HepG2 VDRE cis-reporter transcription, actives raise or lower the signal
# Procedure, shortened: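 Reporter mRNA induction, quantified by capillary electrophoresis of fluorescently labelled RT-PCR products, was read 24 h after dosing HepG2 cells carrying transiently transfected cis-regulated reporter units; gain or loss relative to DMSO.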
# [4] = biological target: Steroid hormone receptor ERR1 (Homo sapiens) (UniProt P11474); assay: ATG_ERRa_TRANS: Attagene TRANS-FACTORIAL HepG2 Assay for human Estrogen-Related Receptor alpha (ERRa) (AID 2282971); details: HepG2 Attagene TRANS reporter, ERRa transactivation
# Procedure, shortened: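 Reporter transcripts from ERRa-Gal4 chimera activity measured in transiently transfected human HepG2 cells 24 hours after dosing, using RT-PCR with 6-FAM primer extension, HpaI digestion and capillary electrophoresis; DMSO is baseline.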
# [5] = biological target: X-box-binding protein 1 (Homo sapiens) (UniProt P17861); assay: ATG_Xbp1_CIS: Attagene CIS-FACTORIAL HepG2 Assay for human X-box Binding Protein 1 (XBP1) (AID 2282972; active means hit-call score of the fitted dose curve at least 0.9, where 1 is the maximum; inactive means score below 0.9); details: HepG2 XBP1 cis-element reporter, Attagene multiplex; actives raise or lower the signal
# Procedure, shortened: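 HepG2, transient MRTU transfection (cis-promoter driven), 24 h compound exposure. Total RNA → oligo(dT) RT → PCR → 6-FAM labeling → HpaI cut → CE. Bidirectional fit vs DMSO.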
# [6] = ATG_M_19_TRANS: Attagene TRANS-FACTORIAL HepG2 Assay for M19 Transcription Factor (Internal Marker) (AID 2282974); details: HepG2 Attagene TRANS-FACTORIAL M19 internal marker reporter
# Procedure, shortened: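 Fluorescence of 6-FAM-labelled reporter cDNA fragments, separated by capillary electrophoresis, served as the readout. These derived from HepG2 cells carrying transfected GAL4-UAS reporter units after 24 h dosing, with DMSO as negative control.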
# [7] = biological target: Estrogen-related receptor gamma (Homo sapiens) (UniProt P62508); assay: ATG_ERRg_TRANS: Attagene TRANS-FACTORIAL HepG2 Assay for human Estrogen-Related Receptor gamma (ERRg) (AID 2282977); details: HepG2 Attagene TRANS reporter, ERRg transactivation;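 further: hits increase reporter signal over DMSO so potencies reflect activators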
# Procedure, shortened: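 HepG2 cells transiently transfected with multiplexed GAL4-UAS reporter units driven by chimeric NR-Gal4 proteins; 24 h exposure. Reporter mRNA quantified by RT-PCR, fluorescent labelling, HpaI digestion and capillary electrophoresis; gain of signal vs DMSO.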
# [8] = biological target: Oxysterols receptor LXR-alpha (Homo sapiens) (UniProt Q13133); assay: ATG_LXRa_TRANS: Attagene TRANS-FACTORIAL HepG2 Assay for human Liver X Receptor alpha (LXRa) (AID 2282980); details: HepG2 Attagene TRANS reporter, LXRa transactivation
# Procedure, shortened: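 Chemical-induced reporter mRNA measured by RT-PCR with fluorescent labelling and capillary electrophoresis after 24 h dosing of transiently transfected HepG2 cells expressing exogenous NR-Gal4 chimeras; increases scored against DMSO baseline.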
# [9] = biological target: Oxysterols receptor LXR-beta (Homo sapiens) (UniProt P55055); assay: ATG_LXRb_TRANS: Attagene TRANS-FACTORIAL HepG2 Assay for human Liver X Receptor beta (LXRb) (AID 2282981); details: HepG2 Attagene TRANS GAL4-LXRb reporter, mRNA
# Procedure, shortened: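 Transient transfection HepG2 (multiplexed RTUs, GAL4-UAS); NR-Gal4 chimera; 24 h exposure; RNA → RT-PCR → 6-FAM primer extension → HpaI → CE; increase vs DMSO.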
# [10] = biological target: Transcriptional activator Myb (Homo sapiens) (UniProt P10242); assay: ATG_Myb_CIS: Attagene CIS-FACTORIAL HepG2 Assay for human Myeloblastosis (Myb) Proto-Oncogene Transcription Factor (AID 2282986; active means hit-call score of the fitted dose curve at least 0.9, where 1 is the maximum; inactive means score below 0.9); details: HepG2 Attagene CIS-FACTORIAL Myb reporter transcription; actives raise or lower the signal
# Procedure, shortened: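 Reporter transcript levels, quantified by fluorescent RT-PCR and capillary electrophoresis, serve as the read-out. Transfected HepG2 cells carrying cis-promoter reporter units are dosed for 24 hours, and curves are fitted bidirectionally against DMSO controls.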
# [11] = biological target: Estrogen receptor (Homo sapiens) (UniProt P03372); assay: ATG_ERa_TRANS: Attagene TRANS-FACTORIAL HepG2 Assay for human Estrogen Receptor alpha (ERa) (AID 2282970); details: HepG2 Attagene TRANS ERa GAL4 reporter, mRNA
# Procedure, shortened: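 Cells: HepG2, transiently transfected. Construct: GAL4-UAS reporter units regulated by exogenous NR-Gal4 chimeras. Time: 24 h. Detection: reporter mRNA by RT-PCR, capillary electrophoresis, fluorescence. Baseline: DMSO, upward fitting.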
# [12] = biological target: Hepatocyte nuclear factor 4-alpha (Homo sapiens) (UniProt P41235); assay: ATG_HNF4a_TRANS: Attagene TRANS-FACTORIAL HepG2 Assay for human Hepatocyte Nuclear Factor 4 alpha (HNF4a) (AID 2282982); details: HepG2 HNF4a transactivation reporter, mRNA readout
# Procedure, shortened: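 Readout is fluorescent reporter-transcript fragments resolved by capillary electrophoresis after RT-PCR from HepG2 cells dosed for 24 h. Cells carried transfected GAL4-UAS reporter constructs measuring exogenous NR-GAL4 chimera activity; DMSO served as baseline.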
# [13] = ATG_M_06_TRANS: Attagene TRANS-FACTORIAL HepG2 Assay for M06 Transcription Factor (Internal Marker) (AID 2282983); details: HepG2 Attagene TRANS M06 internal marker reporter
# Procedure, shortened: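 Cells: HepG2, transient multi-reporter transfection. Exposure: 24 h. Detection: RT-PCR, 6-FAM labelling, HpaI digestion (2 h, 37 °C), capillary electrophoresis. Baseline: DMSO.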
# [14] = ATG_M_32_TRANS: Attagene TRANS-FACTORIAL HepG2 Assay for M32 Transcription Factor (Internal Marker) (AID 2282984); details: HepG2 Attagene TRANS M32 internal marker reporter
# Procedure, shortened: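 Measures reporter mRNA induction in human HepG2 liver cells after 24 h chemical treatment. Transcripts from transiently transfected GAL4-UAS reporter units are amplified, fluorescently labelled and sized by capillary electrophoresis; gain of signal relative to DMSO.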
# [15] = biological target: Nuclear receptor subfamily 4 group A member 2 (Homo sapiens) (UniProt P43354); assay: ATG_NURR1_TRANS: Attagene TRANS-FACTORIAL HepG2 Assay for human Nuclear Receptor Related Protein 1 (NURR1) (AID 2282985); details: HepG2 Attagene TRANS reporter, mRNA readout
# Procedure, shortened: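 Transient transfection of HepG2, human liver cells, with multiple GAL4-UAS reporter transcription units. Cells dosed 24 h, RNA isolated, reverse-transcribed, PCR-amplified, FAM-labelled, HpaI-digested, sized by capillary electrophoresis. DMSO served as negative control.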
# [16] = biological target: Nuclear receptor subfamily 1 group I member 3 (Homo sapiens) (UniProt Q14994); assay: ATG_CAR_TRANS: Attagene TRANS-FACTORIAL HepG2 Assay for human Constitutive Androstane Receptor (CAR) (AID 2282969); details: HepG2 Attagene TRANS-FACTORIAL CAR reporter;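 further: activators raise reporter mRNA above DMSO so AC50 marks induction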
# Procedure, shortened: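 Readout is reporter mRNA induction, quantified by fluorescent primer extension and capillary electrophoresis after RT-PCR. Cells were HepG2 transiently carrying chimeric NR-Gal4 constructs with GAL4-UAS reporters, treated for 24 h; activity scored upward from DMSO.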
# [17] = biological target: Glucocorticoid receptor (Homo sapiens) (UniProt P04150); assay: ATG_GR_TRANS: Attagene TRANS-FACTORIAL HepG2 Assay for human Glucocorticoid Receptor (GR) (AID 2282978); details: HepG2 Attagene TRANS GR reporter, mRNA transcription;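 further: activators score as hits since higher reporter transcript over DMSO is fitted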
# Procedure, shortened: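 Fluorescent capillary-electrophoresis quantitation of reporter mRNA is the readout, taken 24 h after dosing human HepG2 cells carrying transiently transfected GAL4-UAS reporter units activated by chimeric NR-GAL4 fusions; activity scored as induction over DMSO.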
# [18] = biological target: Bile acid receptor (Homo sapiens) (UniProt Q96RI1); assay: ATG_FXR_TRANS: Attagene TRANS-FACTORIAL HepG2 Assay for Farnesoid X Receptor (FXR) (AID 2282979); details: HepG2 Attagene TRANS FXR-GAL4 reporter transcription;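 further: hits raise reporter mRNA above DMSO so AC50 marks FXR activation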
# Procedure, shortened: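 Reporter transcripts from transfected HepG2 cells were measured 24 h after dosing, using RT-PCR with capillary electrophoresis of 6-FAM-labelled fragments. The read-out reflects activity of exogenous FXR-Gal4 chimera on GAL4-UAS units, with induction relative to DMSO.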
# Sequence of Transcriptional activator Myb (Homo sapiens) (P10242 whole entry, looked up): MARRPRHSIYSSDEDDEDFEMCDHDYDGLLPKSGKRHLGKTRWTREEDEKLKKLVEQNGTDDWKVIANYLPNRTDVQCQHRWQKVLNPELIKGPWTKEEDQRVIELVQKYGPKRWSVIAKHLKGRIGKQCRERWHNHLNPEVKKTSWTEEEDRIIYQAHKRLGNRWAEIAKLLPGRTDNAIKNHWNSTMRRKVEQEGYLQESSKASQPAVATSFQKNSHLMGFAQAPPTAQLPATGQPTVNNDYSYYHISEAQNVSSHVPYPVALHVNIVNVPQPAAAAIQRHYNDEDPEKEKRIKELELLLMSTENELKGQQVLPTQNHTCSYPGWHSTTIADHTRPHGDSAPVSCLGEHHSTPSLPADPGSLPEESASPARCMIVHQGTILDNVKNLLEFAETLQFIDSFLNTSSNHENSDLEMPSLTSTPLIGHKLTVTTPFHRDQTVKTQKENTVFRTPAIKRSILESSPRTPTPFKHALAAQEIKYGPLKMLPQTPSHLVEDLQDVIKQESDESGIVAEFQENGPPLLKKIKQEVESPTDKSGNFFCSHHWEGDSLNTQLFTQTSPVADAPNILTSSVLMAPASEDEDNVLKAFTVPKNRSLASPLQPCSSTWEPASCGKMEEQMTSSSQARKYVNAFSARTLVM
# Sequence of X-box-binding protein 1 (Homo sapiens) (P17861 whole entry, looked up): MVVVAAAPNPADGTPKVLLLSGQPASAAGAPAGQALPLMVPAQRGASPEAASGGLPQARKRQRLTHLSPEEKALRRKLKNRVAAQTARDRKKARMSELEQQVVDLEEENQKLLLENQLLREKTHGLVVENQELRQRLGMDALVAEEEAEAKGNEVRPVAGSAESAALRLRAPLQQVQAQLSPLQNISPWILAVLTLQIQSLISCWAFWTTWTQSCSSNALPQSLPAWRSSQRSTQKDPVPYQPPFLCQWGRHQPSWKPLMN
# Sequence of Oxysterols receptor LXR-beta (Homo sapiens) (P55055 whole entry, looked up, the tested form may be a part): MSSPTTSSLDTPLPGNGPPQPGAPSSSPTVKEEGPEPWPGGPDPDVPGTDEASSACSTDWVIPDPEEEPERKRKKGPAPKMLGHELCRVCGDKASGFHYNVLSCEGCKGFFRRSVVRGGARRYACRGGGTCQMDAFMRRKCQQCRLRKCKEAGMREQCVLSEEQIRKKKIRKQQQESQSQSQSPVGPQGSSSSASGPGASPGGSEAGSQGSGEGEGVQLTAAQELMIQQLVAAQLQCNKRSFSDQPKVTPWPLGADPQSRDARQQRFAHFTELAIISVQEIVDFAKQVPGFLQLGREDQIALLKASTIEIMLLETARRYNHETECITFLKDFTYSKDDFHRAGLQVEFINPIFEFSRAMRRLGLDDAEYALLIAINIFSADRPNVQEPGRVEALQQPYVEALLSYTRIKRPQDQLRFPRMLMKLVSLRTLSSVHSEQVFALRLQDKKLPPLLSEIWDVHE
# Sequence of Oxysterols receptor LXR-alpha (Homo sapiens) (Q13133 whole entry, looked up, the tested form may be a part): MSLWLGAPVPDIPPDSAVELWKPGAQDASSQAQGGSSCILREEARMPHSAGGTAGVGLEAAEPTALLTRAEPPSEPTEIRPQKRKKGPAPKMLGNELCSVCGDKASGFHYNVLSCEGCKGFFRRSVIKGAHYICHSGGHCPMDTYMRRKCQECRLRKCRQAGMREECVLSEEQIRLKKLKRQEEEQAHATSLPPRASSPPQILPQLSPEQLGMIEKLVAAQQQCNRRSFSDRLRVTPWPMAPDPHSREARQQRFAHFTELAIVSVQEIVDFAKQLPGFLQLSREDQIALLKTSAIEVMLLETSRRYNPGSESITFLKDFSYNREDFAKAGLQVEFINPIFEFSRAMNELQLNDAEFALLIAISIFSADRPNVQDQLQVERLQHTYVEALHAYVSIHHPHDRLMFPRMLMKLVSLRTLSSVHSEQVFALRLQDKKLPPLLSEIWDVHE
# Sequence of Steroid hormone receptor ERR1 (Homo sapiens) (P11474 whole entry, looked up, the tested form may be a part): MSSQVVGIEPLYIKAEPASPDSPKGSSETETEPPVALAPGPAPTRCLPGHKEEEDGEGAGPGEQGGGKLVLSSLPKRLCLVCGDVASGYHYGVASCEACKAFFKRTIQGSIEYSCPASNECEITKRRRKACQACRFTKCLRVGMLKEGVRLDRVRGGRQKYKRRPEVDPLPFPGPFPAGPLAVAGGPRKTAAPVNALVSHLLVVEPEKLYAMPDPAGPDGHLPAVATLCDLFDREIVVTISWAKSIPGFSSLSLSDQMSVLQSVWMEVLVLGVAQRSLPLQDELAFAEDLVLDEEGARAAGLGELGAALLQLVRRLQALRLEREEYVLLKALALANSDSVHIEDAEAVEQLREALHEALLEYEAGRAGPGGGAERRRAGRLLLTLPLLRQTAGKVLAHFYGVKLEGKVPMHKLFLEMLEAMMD
# Sequence of Hepatocyte nuclear factor 4-alpha (Homo sapiens) (P41235 whole entry, looked up, the tested form may be a part): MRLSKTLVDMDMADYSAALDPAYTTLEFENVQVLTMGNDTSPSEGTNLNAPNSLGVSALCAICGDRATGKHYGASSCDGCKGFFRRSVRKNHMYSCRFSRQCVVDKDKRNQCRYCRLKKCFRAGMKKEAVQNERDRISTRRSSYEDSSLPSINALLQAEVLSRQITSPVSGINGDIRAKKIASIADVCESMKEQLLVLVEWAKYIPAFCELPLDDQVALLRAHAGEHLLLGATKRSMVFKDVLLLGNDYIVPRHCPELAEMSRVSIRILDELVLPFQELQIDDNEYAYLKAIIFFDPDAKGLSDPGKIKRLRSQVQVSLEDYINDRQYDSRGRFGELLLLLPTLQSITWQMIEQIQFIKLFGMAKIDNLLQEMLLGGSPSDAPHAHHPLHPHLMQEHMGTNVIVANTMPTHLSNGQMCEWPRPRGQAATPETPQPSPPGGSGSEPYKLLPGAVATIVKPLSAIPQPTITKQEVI
# Sequence of Estrogen receptor (Homo sapiens) (P03372 whole entry, looked up, the tested form may be a part): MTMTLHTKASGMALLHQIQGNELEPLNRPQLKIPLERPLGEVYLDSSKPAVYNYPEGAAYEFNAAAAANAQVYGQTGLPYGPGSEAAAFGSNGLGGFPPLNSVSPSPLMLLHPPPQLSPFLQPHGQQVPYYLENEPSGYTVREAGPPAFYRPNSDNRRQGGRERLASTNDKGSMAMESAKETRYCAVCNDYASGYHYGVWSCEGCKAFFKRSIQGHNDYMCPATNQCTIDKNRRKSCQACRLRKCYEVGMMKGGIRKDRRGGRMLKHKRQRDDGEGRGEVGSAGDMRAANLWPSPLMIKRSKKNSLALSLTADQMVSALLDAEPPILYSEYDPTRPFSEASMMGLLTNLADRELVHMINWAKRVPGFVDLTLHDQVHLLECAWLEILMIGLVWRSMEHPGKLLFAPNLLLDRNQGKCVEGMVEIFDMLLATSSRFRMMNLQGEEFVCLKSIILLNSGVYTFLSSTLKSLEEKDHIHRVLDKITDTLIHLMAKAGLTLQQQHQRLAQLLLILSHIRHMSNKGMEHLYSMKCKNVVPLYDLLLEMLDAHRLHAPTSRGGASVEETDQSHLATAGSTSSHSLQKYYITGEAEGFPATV
# Sequence of Estrogen-related receptor gamma (Homo sapiens) (P62508 whole entry, looked up, the tested form may be a part): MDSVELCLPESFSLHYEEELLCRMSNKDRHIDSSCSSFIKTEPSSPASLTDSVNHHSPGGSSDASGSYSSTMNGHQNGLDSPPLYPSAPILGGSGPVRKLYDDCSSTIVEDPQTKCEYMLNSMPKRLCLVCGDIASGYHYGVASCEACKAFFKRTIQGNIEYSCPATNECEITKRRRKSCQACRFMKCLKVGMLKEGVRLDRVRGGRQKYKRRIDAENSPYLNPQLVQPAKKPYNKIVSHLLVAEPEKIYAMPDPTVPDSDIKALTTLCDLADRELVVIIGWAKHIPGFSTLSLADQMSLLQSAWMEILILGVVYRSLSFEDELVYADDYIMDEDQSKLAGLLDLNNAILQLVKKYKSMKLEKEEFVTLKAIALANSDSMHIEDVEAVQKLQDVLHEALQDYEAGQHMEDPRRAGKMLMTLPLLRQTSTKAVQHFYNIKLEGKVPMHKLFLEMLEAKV
# Sequence of Nuclear receptor subfamily 4 group A member 2 (Homo sapiens) (P43354 whole entry, looked up, the tested form may be a part): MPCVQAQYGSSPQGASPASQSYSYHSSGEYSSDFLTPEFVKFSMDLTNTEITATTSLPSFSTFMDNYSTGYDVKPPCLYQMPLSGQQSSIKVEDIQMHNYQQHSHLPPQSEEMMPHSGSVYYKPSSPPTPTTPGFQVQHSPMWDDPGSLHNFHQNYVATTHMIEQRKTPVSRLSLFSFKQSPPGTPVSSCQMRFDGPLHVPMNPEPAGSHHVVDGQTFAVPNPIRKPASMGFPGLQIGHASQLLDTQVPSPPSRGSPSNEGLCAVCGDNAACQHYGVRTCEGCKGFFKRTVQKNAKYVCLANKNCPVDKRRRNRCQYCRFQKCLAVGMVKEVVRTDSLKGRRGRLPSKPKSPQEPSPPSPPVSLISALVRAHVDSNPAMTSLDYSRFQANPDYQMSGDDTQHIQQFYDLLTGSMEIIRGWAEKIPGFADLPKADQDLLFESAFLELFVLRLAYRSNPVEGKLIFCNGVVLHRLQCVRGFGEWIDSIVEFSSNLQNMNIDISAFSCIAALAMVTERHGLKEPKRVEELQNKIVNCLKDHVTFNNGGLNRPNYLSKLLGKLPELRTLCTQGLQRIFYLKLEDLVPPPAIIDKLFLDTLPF
# Sequence of Bile acid receptor (Homo sapiens) (Q96RI1 whole entry, looked up, the tested form may be a part): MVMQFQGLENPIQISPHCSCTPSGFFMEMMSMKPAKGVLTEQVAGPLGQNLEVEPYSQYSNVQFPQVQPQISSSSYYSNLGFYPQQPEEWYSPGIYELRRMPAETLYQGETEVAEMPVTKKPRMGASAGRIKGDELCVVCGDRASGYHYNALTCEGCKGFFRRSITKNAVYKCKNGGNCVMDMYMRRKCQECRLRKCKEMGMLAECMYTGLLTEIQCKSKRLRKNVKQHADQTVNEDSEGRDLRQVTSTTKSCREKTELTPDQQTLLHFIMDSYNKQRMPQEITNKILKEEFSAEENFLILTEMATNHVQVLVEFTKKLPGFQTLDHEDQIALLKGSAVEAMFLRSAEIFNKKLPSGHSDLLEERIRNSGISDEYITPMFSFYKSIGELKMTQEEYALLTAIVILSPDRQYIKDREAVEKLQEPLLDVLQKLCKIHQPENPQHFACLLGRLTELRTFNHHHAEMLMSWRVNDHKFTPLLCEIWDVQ
compound,measurement,setting,value
COc1cccc2c1C(=O)c1c(O)c3c(c(O)c1C2=O)C[C@@](O)(C(=O)CO)C[C@@H]3O[C@H]1C[C@H](N)[C@H](O)[C@H](C)O1,AC50,[1],1.26 µM (active)
same,outcome,[2],inactive
same,AC50,[3],0.318 µM (active)
same,outcome,[4],inactive
same,AC50,[5],0.0821 µM (active)
same,outcome,[6],inactive
same,outcome,[7],inactive
same,outcome,[8],inactive
same,outcome,[9],inactive
same,outcome,[10],inactive
CCCCN(CCCC)CCCC,outcome,[1],inactive
same,outcome,[3],inactive
same,outcome,[11],inactive
same,outcome,[5],inactive
same,outcome,[12],inactive
same,outcome,[13],inactive
same,outcome,[14],inactive
same,outcome,[15],inactive
same,outcome,[10],inactive
COc1ccc(S(=O)(=O)N2C(=O)[C@@](c3ccccc3OC)(N3C[C@H](O)C[C@H]3C(=O)N(C)C)c3cc(Cl)ccc32)c(OC)c1,AC50,[1],42.1 µM (active)
same,AC50,[2],145 µM (active)
same,AC50,[3],19.8 µM (active)
same,AC50,[5],69.5 µM (active)
same,outcome,[6],inactive
same,outcome,[15],inactive
same,AC50,[10],163 µM (active)
CCCCCCCCCCCCCO,AC50,[1],34.3 µM (active)
same,outcome,[3],inactive
same,outcome,[16],inactive
same,outcome,[4],inactive
same,outcome,[5],inactive
same,outcome,[6],inactive
same,outcome,[17],inactive
same,outcome,[9],inactive
same,outcome,[12],inactive
same,outcome,[13],inactive
same,outcome,[14],inactive
same,AC50,[10],34.3 µM (active)
CCCCCCCCCCO,AC50,[1],166 µM (active)
same,outcome,[2],inactive
same,outcome,[3],inactive
same,AC50,[5],160 µM (active)
same,outcome,[12],inactive
same,outcome,[13],inactive
same,outcome,[10],inactive
CC(=O)Oc1ccccc1C(=O)O,AC50,[1],162 µM (active)
same,outcome,[2],inactive
same,AC50,[3],82.9 µM (active)
same,outcome,[5],inactive
same,outcome,[17],inactive
same,AC50,[8],71.6 µM (active)
same,AC50,[9],100 µM (active)
same,outcome,[12],inactive
same,outcome,[13],inactive
same,AC50,[15],100 µM (active)
same,outcome,[10],inactive
CCc1c(C(=O)NN2CCCCC2)nn(-c2ccc(Cl)cc2Cl)c1-c1ccc(Br)cc1,AC50,[1],3.53 µM (active)
same,AC50,[3],1.38 µM (active)
same,outcome,[4],inactive
same,outcome,[5],inactive
same,outcome,[6],inactive
same,outcome,[18],inactive
same,outcome,[14],inactive
same,outcome,[15],inactive
same,outcome,[10],inactive
C1CCC(SSC2CCCCC2)CC1,outcome,[1],inactive
same,outcome,[2],inactive
same,outcome,[3],inactive
same,outcome,[5],inactive
same,outcome,[8],inactive
same,outcome,[9],inactive
same,outcome,[13],inactive
same,outcome,[10],inactive
CC1(C)NC(=O)NC1=O,outcome,[1],inactive
same,outcome,[3],inactive
same,outcome,[16],inactive
same,AC50,[11],26.3 µM (active)
same,outcome,[4],inactive
same,outcome,[5],inactive
same,outcome,[6],inactive
same,outcome,[17],inactive
same,outcome,[8],inactive
same,outcome,[9],inactive
same,outcome,[12],inactive
same,outcome,[13],inactive
same,outcome,[14],inactive
same,outcome,[15],inactive
same,outcome,[10],inactive
Nc1nc(N)c2nc(CNc3ccc(C(=O)N[C@@H](CCC(=O)O)C(=O)O)cc3)cnc2n1,AC50,[1],116 µM (active)
same,outcome,[3],inactive
same,outcome,[11],inactive
same,outcome,[5],inactive
same,outcome,[7],inactive
same,outcome,[17],inactive
same,outcome,[18],inactive
same,outcome,[9],inactive
same,outcome,[12],inactive
same,outcome,[13],inactive
same,outcome,[15],inactive
same,outcome,[10],inactive
Cc1ccc2ncccc2c1,outcome,[1],inactive
same,outcome,[5],inactive
same,outcome,[6],inactive
same,outcome,[7],inactive
same,outcome,[17],inactive
same,outcome,[13],inactive
same,outcome,[10],inactive
Cc1ccc(N(C)C)cc1,outcome,[1],inactive
same,outcome,[2],inactive
same,outcome,[3],inactive
same,outcome,[11],inactive
same,outcome,[5],inactive
same,outcome,[17],inactive
same,outcome,[12],inactive
same,outcome,[13],inactive
same,outcome,[14],inactive
same,outcome,[10],inactive
